Only some compounds are listed: those with a hit (about 9.4% of all), similar ones and a draw of the others.
IMPase Li cell = cell-permeable IMPase inhibitors with lithium potentiation; hit rate 0.35% among 210,000; CHO-M1 cells, IP1 TR-FRET (IP-One), carbachol + lithium; Potency, µM (doses to about 59.4 µM), actives largely listed as inhibitors; AID 1457;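 also: IP1 builds up when IMPase is blocked and the TR-FRET signal falls; nearly all actives have a fitted effect of over 50% in size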
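IP1 accumulation measured by competitive TR-FRET in lysed CHO-M1 cells after 30 min compound exposure at 37C, with a small lithium addition to potentiate weak responses. Hill-equation AC50 from ratio and donor-channel data.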
ALDH1A1 block = blocks purified human ALDH1A1 activity; Purified ALDH1A1, NADH fluorescence, propionaldehyde substrate; hit rate 7.3% among 220,000; Potency, µM (highest dose often 75.3 µM), hits mostly inhibitors; P00352; active = well fitted inhibition curve with a large enough effect, not every such curve was filed as active; inconclusive = small, poorly fitted or top-dose-only effect, or another doubt; inactive = no such curve, though single readings can be large or run the other way
IMPase cell inh = cell-permeable inhibitors of inositol monophosphatase (IMPase); 120,000 tested, under 10 active; inhibition (IP1 accumulation), % at 46.1 µM; AID 901; CHO-M1 cells, IP1 accumulation, HTRF TR-FRET ratio; P97697; active = well fitted curve in the direction sought with a large enough effect in the signal ratio, not every such curve was filed as active; inconclusive = small, poorly fitted or top-dose-only effect, or a change in a side signal; inactive = no such curve, though single readings can be large or run the other way; the % refers to the signal ratio;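 also: cells stimulated with carbachol in lithium chloride buffer; higher means more IMPase inhibition seen as more IP1 and lower FRET ratio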
Target sequence (P97697 whole entry, looked up): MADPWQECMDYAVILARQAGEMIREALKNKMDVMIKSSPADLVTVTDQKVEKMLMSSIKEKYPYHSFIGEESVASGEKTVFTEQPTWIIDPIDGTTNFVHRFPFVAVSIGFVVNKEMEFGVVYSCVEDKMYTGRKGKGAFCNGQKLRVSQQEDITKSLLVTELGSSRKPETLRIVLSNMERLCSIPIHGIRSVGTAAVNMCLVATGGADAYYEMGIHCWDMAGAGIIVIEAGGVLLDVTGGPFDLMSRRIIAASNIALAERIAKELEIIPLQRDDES
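The IP-One HTRF competitive assay in carbachol-stimulated CHO-M1 cells quantifies cellular IP1. Compounds spanned up to 46 uM final, and activity is expressed as AC50 from concentration-response fits of the ratio and donor data.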
HttQ103 aggreg = inhibitors of mutant huntingtin aggregate formation in PC12 cells. PC12 HttQ103-GFP aggregates, Acumen cytometry, 40 h. Potency, µM (series often up to 46.1 µM), actives largely listed as inhibitors. hit rate 1.1% among 220,000; also: nearly all actives have a fitted effect of over 60% in size
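Multiplexed with ATP-based cell death, this channel scores GFP aggregates in PC12 cells expressing inducible HTTex1-Q103-GFP. Induction used 100 nM tebufenozide; compounds were tested in concentration series.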
HPGD block = blocks human HPGD enzyme activity. P15428. purified HPGD, NADH fluorescence kinetic, PGE2 substrate. Potency, µM, hits mostly inhibitors. hit rate 4.3% among 150,000. AID 894; active = well fitted inhibition curve with a large enough effect, not every such curve was filed as active; inconclusive = small, poorly fitted or top-dose-only effect, or another doubt; inactive = no such curve, though single readings can be large or run the other way
Target sequence (P15428 whole entry, looked up): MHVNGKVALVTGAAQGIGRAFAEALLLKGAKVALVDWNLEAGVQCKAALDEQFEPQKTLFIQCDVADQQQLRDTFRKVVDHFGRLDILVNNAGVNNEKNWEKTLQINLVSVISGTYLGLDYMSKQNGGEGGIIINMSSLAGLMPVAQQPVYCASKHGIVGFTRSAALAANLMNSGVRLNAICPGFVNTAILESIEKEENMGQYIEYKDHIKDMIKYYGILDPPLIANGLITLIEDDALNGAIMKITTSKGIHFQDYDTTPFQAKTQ
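20 nM HPGD preincubated 15 min at room temperature with compound in 50 mM Tris-HCl pH 8, 0.01% Tween 20. Started with 1 mM NAD+ and 30 uM prostaglandin E2; NADH fluorescence (360/450 nm) read 5 times over 30-s intervals, last minus first.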
HTT cytoprotect = Huntington cell model cytoprotection by ATP luminescence; PC12 HTT-Q103 induced, cytoprotection, ATP luminescence, 40 h; Potency, µM (doses to about 56.4 µM), usual class: activators; hit rate 0.14% among 230,000; AID 1471; also: nearly all actives have a fitted effect of over 45% in size
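Readout: ATPlite luminescence (ATP level). Model: stable PC12, inducible Htt exon1 Q103-GFP. Inducer: tebufenozide, 100 nM final. Compounds: dose series. No G418 in medium.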
Numbers stand for hits; n = inactive; u = inconclusive; x = no result shown; [ ] = another dose, or the depositor's remark. Unless noted, calls follow the shape of the dose curve; as a rule, active = well fitted curve in the direction sought with a large enough effect; inconclusive = small, poorly fitted or top-dose-only effect, or another doubt; inactive = no such curve, though single readings can be large; an effect the other way counts as inactive or inconclusive.

SMILES	IMPase Li cell	ALDH1A1 block	IMPase cell inh	HttQ103 aggreg	HPGD block	HTT cytoprotect
CN(Cc1ccccc1)C(=O)CN1C(=O)C2C3C=CC(C3)C2C1=O (configuration not stated)	n	n	n	n	n	n[10 µM]
CC(C)(C)c1cnnn1-c1ccc(C=O)cc1	n	25µM	n	n	n	n[10 µM]
O=c1oc2ccccc2c(O)c1C=NCc1ccccn1	n	28µM	n[1.84 µM]	u	u	n[10 µM]
COc1cc2c(cc1NC(=O)COc1ccc(Cl)cc1Br)oc1ccccc12	x	x	n	x	x	x
CCc1ccc(-c2nc(SCC(=O)NCC3CCCO3)c(-c3ccc(F)cc3)[nH]2)cc1 (configuration not stated)	x	x	n	x	x	x
Fc1ccc(C2c3[nH]c4ccccc4c3CCN2Cc2cccn2-c2ncccn2)cc1 (configuration not stated)	n	10µM	x	n[9.22 µM]	x	n[10 µM]
Oc1cc(O)c2c(c1)O[C@H](c1ccc(O)c(O)c1)[C@@H](O)[C@@H]2c1c(O)cc(O)c2c1O[C@@H](c1ccc(O)c(O)c1)[C@H](O)C2	n	n[13.5 µM]	x	x	n	n[10 µM]
CCOc1ccccc1-n1c(C)cc(C=O)c1C	n	u	x	n	x	n[10 µM]
CC1CCN(c2oc(-c3cccs3)nc2S(=O)(=O)c2ccc(Cl)cc2)CC1	x	x	n	x	x	x
O=c1c2ccccc2nc2n1C(CSCc1ccc(Cl)cc1Cl)CS2 (configuration not stated)	n	n	n	8.9µM	n	n
COc1ccccc1NC(=O)CCC(=O)Nc1ccccc1OC	n	n	n	n	n	n
NC1(C(=O)O)CCc2cc(P(=O)(O)O)ccc21 (configuration not stated)	n	n	x	x	x	n
O=S(=O)(c1ccccc1)N1CCC2(CCCN(Cc3nccs3)C2)CC1	n	u	x	x	n	n
C=CCn1c(SCC(=O)N2CCOCC2)nc2scc(-c3ccco3)c2c1=O	n	18µM	n	n	n	n
CC(C)Cn1nnnc1S(=O)(=O)Cc1cccc(C#N)c1	n	3.5µM	x	x	n	u
COc1cccc(NC(=O)CSc2ncnc3c2oc2ccccc23)c1	11µM	n	u	n	n	n
O=C(c1ccco1)N1CCN(c2ncnc3sc4c(c23)CCC4)CC1	n	10µM	n	n	31.6µM	n
COc1ccc(NC(=S)NCCCN2CCCC2=O)c(OC)c1	n	u	x	n[9.22 µM]	x	n
COc1cc(/C=N/NC(=O)COc2ccc(Cl)cc2)ccc1OS(=O)(=O)c1ccc(C)cc1	n	u	n	n	n	n
COCC(=O)Nc1nnc(C2CCCCC2)s1	n	u	n	n	n	n
O=C(Nc1ccccc1)OC[C@H](CN1CCCCC1)OC(=O)Nc1ccccc1	n	n	n	n	n	n
Nc1nnc(N2CCCCC2)s1	n	25.1µM	n	n	n	n[10 µM]
CCC(=O)OC1CCC2C3CCc4cc(O)ccc4C3CC[C@]12C (some centres not stated)	n	n	x	x	n	x
CCCCCCn1c(CN2CCN(C(=O)c3ccco3)CC2)nc2c1c(=O)n(C)c(=O)n2C	n	1.26µM	u	n	n	n
CC1(OC(=O)C2CCCC2)C(=O)C=C2C=C(c3ccsc3)N(Cc3ccco3)C=C2C1=O (configuration not stated)	n	3.5µM	x	n[9.22 µM]	n	n[10 µM]
SMILES	IMPase Li cell	ALDH1A1 block	IMPase cell inh	HttQ103 aggreg	HPGD block	HTT cytoprotect
CCCSC1=C(C#N)C2(CCCCC2)C(C#N)=C(N)N1	n	2µM	x	n[9.22 µM]	x	n[10 µM]
O=C(NC(=S)Nc1ccccc1N1CCCCC1)c1ccc(-c2cccc([N+](=O)[O-])c2)o1	n	u	n	n	n	n
Cn1nc(-c2ccc(C(=O)O)cc2)c2ccccc2c1=O	n	n	n	n	7.9µM	n
Fc1ccccc1-n1c(-c2ccc3ccccc3n2)n[nH]c1=S	n	n	x	n	x	n[10 µM]
Cc1cn2c(nc1=O)OC1C(O)C(COC(=O)c3ccccc3)OC12 (configuration not stated)	n	3.2µM	n	u	n	n[10 µM]
Cc1c(N=NC2=C(O)CC(C)(C)CC2=O)c(=O)n(-c2ccccc2)n1C	n	10µM	x	n[9.22 µM]	x	n[10 µM]
COc1ccc(NS(=O)(=O)c2cc(C(=O)O)ccc2C)cc1	n	n	n	n	n	n
CC1=C(C(=O)O)N2C(=O)[C@@H](NC(=O)[C@@H](N)C3=CCC=CC3)[C@@H]2SC1	x	x	n	x	x	n[1.9 µM]
O=C(COC(=O)/C=C/c1cccs1)NC(c1ccccc1)c1ccccc1	n	n	n	n	n	n[10 µM]
COc1ccc(-c2nc(-c3cccc(C)c3)[nH]c(=O)c2C#N)cc1	n	u	n	n	u	n
N#CC(C(=O)c1ccccc1)=C1SCCS1	x	14µM	x	n[9.22 µM]	x	n[10 µM]
Cc1ccccc1N1CCN(C(=S)c2ccc(-c3cccc([N+](=O)[O-])c3)o2)CC1	n	8.9µM	x	n	x	n
C=CCN1CCc2c(cc(O)c(O)c2Br)[C@H](c2ccccc2)C1	x	x	n	x	x	n[1.9 µM]
Cc1cc(C(=O)c2ccc(C(C)(C)C)cc2)c(NC(=O)CCl)s1	n	11µM	n	n	n	n[10 µM]
Cc1ccc(/C=C2/NC(=O)N(Cc3ccc(Br)cc3)C2=O)o1	n	13µM	x	n	u	n[10 µM]
O=C(O)CN1C(=O)/C(=C/c2ccc(N3CCCCC3)o2)SC1=S	x	x	x	n[9.22 µM]	x	n[10 µM]
O=C(Nc1ccccc1)Nc1nccs1	n	n	n	n	n	n
COC(=O)c1cccnc1NC(=S)NNC(=O)c1ccccc1	n	u	n	n	25µM	n[10 µM]
O=C(Cn1cnc2c(cnn2-c2ccc(Cl)cc2)c1=O)NCCc1ccccc1	13µM	n	n	n	n	n
CCN1C(=O)c2cccc3c(S(=O)(=O)Nc4ccncc4)ccc1c23	n	u	n	n[9.22 µM]	u	n
COc1ccc(Cl)cc1NC(=O)c1cn(C2CCCC2)c(=O)c2c1c1ccccc1n2C	x	x	n	x	x	x
COc1ccc(/C(O)=C2\C(=O)C(=O)N(c3cc(C)on3)C2c2ccccc2OC)cc1 (configuration not stated)	6.3µM	22µM	n	n	n	n
CCCCCOC(=O)CSc1nc2c(c(=O)[nH]c(=O)n2C)n1CCc1ccccc1	n	25µM	n	n	25µM	n[1.9 µM]
C=C1C(N)CC2CC1C2(C)C (configuration not stated)	n	n	x	x	n	x
CN(c1cccc(NS(=O)(=O)c2cccc([N+](=O)[O-])c2)c1)S(C)(=O)=O	n	u	x	n[9.22 µM]	x	n[1.9 µM]
O=C(NCc1ccco1)c1ccc(COc2cc(Cl)ccc2Cl)cc1	n	n	n	n	18µM	u
Cc1[nH][nH]c(=O)c1C(c1ccc(-c2ccc(Cl)cc2Cl)o1)c1c(C)[nH][nH]c1=O	n	u	n	n[9.22 µM]	u	n
COC(=O)c1ccc(N2C(=O)CC(Sc3n[nH]c(C)n3)C2=O)cc1 (configuration not stated)	n	0.562µM	n	n[9.22 µM]	15.8µM	n
COc1ccccc1NC(=O)CN1CCN(Cc2ccccc2)CC1	n	10µM	n	n	n	n

Assay outcomes deposited in PubChem BioAssay by National Center for Advancing Translational Sciences (NCATS).
